Reference: the supplement of paper PMC10338343
± gives the standard deviation.

Tested on: MILI (PIWIL2) piRISC loaded with piRNA #1 (26 nt)
Experiment: pre-steady-state target cleavage rate (min^-1); guide: piRNA #1 5'p-UGAGGUAGUAGGUUGUAUAGUAUCCA; MIWI and MILI are mouse PIWI proteins and EfPiwi is from a freshwater sponge; tags in brackets are library labels; higher = faster piRNA-guided slicing of the target
Conditions: auxiliary factor: 500 nM mouse GTSF1
Outline: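 Cleave-'n-Seq measured uncleaved targets by sequencing after a transcribed, DNA-blocked target RNA library […] was mixed with 1 nM active affinity-purified piRISC holding one synthetic guide, with or without 500 nM GTSF1 partner protein, at 33 °C in HEPES–potassium acetate buffer for 0–8 or 0–960 min. Counts were normalised to depth and to weakly complementary targets, three trials were pooled, and k3 was capped at 0.0001 min^-1. A burst-and-steady-state fit gave the pre-steady-state cleavage rate.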
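Further: 1 nM active piRISC with 0.1 nM target library at 33 °C single turnover.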

Sequence	pre-steady-state target cleavage rate
GGAGACCUUACUAUACAACCUACUACGUCA	0.0741 ± 0.01
GGAGACGAUUCUAUACAACCUACUACCACA	0.219 ± 0.015
GGAGACCAUACUAUACAACCUAACUACCUCA	0.0248 ± 0.0049
GGAGACCUUACUAUACAAGCUACUACCACA	0.266 ± 0.023
GGAGUGCAUACUAUACAACCUACUACCUCA	0.18 ± 0.0089
GGAGACCAUACUAUACAUCGUACUACCUCA	0.0535 ± 0.0071
GGAGAGGAUACUAUACAACGCUACUACCUCA	0.00299 ± 0.0026
GGAGUGGAUACUAUACAAGCAACUACCUCA	0.00874 ± 0.0017
GGAGAGGAUACUAUAGAACCUACUACCUCA	0.166 ± 0.013
GGAGUGGUUACAAUACAACCUACUACCUCA	0.172 ± 0.011
GGAGAGGAUACUAUAUAACCUACUACCUCA	0.167 ± 0.01
GGAGACCAUACUAUACAACCUUCUACGUCA	0.00397 ± 0.0034
GGAGACCAAACUAUACAACCUACUACGUCA	0.042 ± 0.015
GGAGACCUAACUAUACAACCUACUACCCA	0.0749 ± 0.027
GGAGACCAAACUAUUCAACCUACUACCUCA	0.217 ± 0.047
GGAGACCUUACUAUACAACCUACUACUUCA	0.116 ± 0.016
GGAGACCAUACUAUUACAACCUACUACCUCA	0.161 ± 0.013
GGAGAGGAUACAAUACAACCUACUACCUGA	0.0513 ± 0.0087
GGAGACCAUACUAUACACCCUACUACCUCA	0.0841 ± 0.016
GGAGAGGAUACUCUACAACCUACUACCUCA	0.204 ± 0.013
GGAGAGGAUACUAUACAACCUACUACCUCC [g2:g25:cont:t1C]	0.146 ± 0.013
GGAGACGAUACUAUACAACCUACUUACCUCA	0.169 ± 0.014
GGAGACCUUACUGAUACAACCUACUACCUCA	0.0968 ± 0.011
GGAGAGGAUACUAUUCAACCUACUAGCUCA	0.063 ± 0.014
